B1: ENSMUSG00000061578.134|Ksr2|58:63;126:130;148:163;199:203 (ssRNA)
RNA: GGGAGUUCUACAGUCCGACGAUCGCUUCGAUAUCCGCAUGCUAAUGGCUUCCCCCAAAGUCCCGAGUCCUGAGAACCGGGGCUGUGGCAAGAGAGUUCUGCACACAUCUCUCUGUGGGGCUAGCAAUGCCGGGGUUAAGUUCUCCCUCGGUGAUGGAGACGGUCCUGGCAUACCAUGAUGGGUUACAUGGCACACACACACACACAAACUGUUUACAAUGGUCUCCCUGCCUCUCACGGGCACACAUCCAGGAGAAUGCACAUAGAGAGGUUCUGUGGUCUCUGCUGUCGCCUGGUGCUGAAUCUCUUGCGGUCGCACUAGUGUGGAAUUCUCGGGUGUCAAGG
B2: ENSMUSG00000029636.224|Wasf3|112:116;205:212 (ssRNA)
RNA: GGGAGUUCUACAGUCCGACGAUCGCUUCGAUAUCCGCAUGCUAUUGCAGAGGGACCAGGACACUGCCUUCCCUUAGGUGCAUUAUUUACGUGGCCUGCAGCUCUUAAUAUCUCUCACUGUUUAUGAAAAGAAAGAUUCAGAUCCGGGGUGACAUACACACAGUUGACAGGGAAUGCCUGUGGGAUAAUUAAAAAUGGUUUUUGCUCAUGAGUUUGGGAUGUCACCCAGCCGCCCACAUCGCCUGCUAACACACACGACGCCUGUCCGCUUGGCCAGCUAUCCUGUAACACCUGCCAGUAGUAGCUCUUGCGGUCGCACUAGUGUGGAAUUCUCGGGUGUCAAGG
B3: ENSMUSG00000031028.392|Tub (ssRNA)
RNA: GGGAGUUCUACAGUCCGACGAUCGCUUCGAUAUCCGCAUGCUAAGCUCCUGGUGAUAAUGCCUUUUCUUGACCACUGGCGCUGUGAACACAGGCUAAUGGACUUCAGAUACCAGGGCCCCGGGAUCACCUGGGUUAGCCUCUCCCACAGGAAGAUCCCUUACCCCUCAUCCCCUCUUCUUUUUGGUCCUUGGCUGGGUAGCAAAUUGGUGAGAAGAGCAGCCUAGUCUGUAAGAGUGCAGGGCAGCUGGAACCUUAGGCAGCUCCUCUGUAUGCUACCGGCUCCACACCCUAACACUCUCCACCUCUUGCGGUCGCACUAGUGUGGAAUUCUCGGGUGUCAAGG
B4: ENSMUSG00000029028.200|Lrrc47 (ssRNA)
RNA: GGGAGUUCUACAGUCCGACGAUCGCUUCGAUAUCCGCAUGCUAUGUACCAGCACACAGCUGCCAUCCCUCGAGCCACAGUGCCUGGUCCUAAGGACCCAGCAGCUGCACAGAGGACUUGGUGGCCCCGUGCCUUGCCAUCUGGCUGAGAAGAGAACCAGACCCUCAGCCUUCCCCCUCGACACCUUCUCGUUGGUGACCUCUGACCUUAAAGGACCAUUUCUACCUUCUGUAAAAGAACACCUGUUUGGGGUUGCGUGCGGCUUUCAUCCUAAGGCCGUGCGAGAGCCGUUAGCUGUCAGAACCUCUUGCGGUCGCACUAGUGUGGAAUUCUCGGGUGUCAAGG
B5: ENSMUSG00000061578.980|Ksr2 (ssRNA)
RNA: GGGAGUUCUACAGUCCGACGAUCGCUUCGAUAUCCGCAUGCUAAUCCAUGACUCAGAAUUUUCCAGAGACCCAAUCCCUCGGGGUCCACUUAGUGAUGGGACCAUACAAGAGUUUAUUUCCAAUUAGAGAAUUGGGUCAACUGGGAAAGGCUUCUUUCCUGGUAACCCUGCUACUGAUACUAUGUUGAAACAGGAAUCGACUCUAACUGCUUUUUGGCCUCUUCCCUGCACGGGAGUCUCAAAAUCAAGUUUUUACCCAGUGGCCUCUGGGAUCCACUCUCUCUACUCCUGAACUCUUAAAACCUCUUGCGGUCGCACUAGUGUGGAAUUCUCGGGUGUCAAGG
B6: ENSMUSG00000061578.705|Ksr2 (ssRNA)
RNA: GGGAGUUCUACAGUCCGACGAUCGCUUCGAUAUCCGCAUGCUAUUGAGGUGCCUUCCUGUAGUCUCUUGUGUCAUCUUCUUCUAAGACCACUAAUAACACCGCCUUUCUCCUUGAUCCGGGCCUCAGACCUCUUCAGAGAUUCUUUCUCUGAAUGUACGUGGGGGACUCCAACAGAUGUUGGGAGAAGACUCAAUAUGAGCAUACGGGGUCAUUGUUCAAUCCUGUAUCAAGACCUUGGAGUUGUCUAAGGCUGUGGGUUUUAAAUACCUGCUGCAGGCCUCCCAUCUCUGGCUCUUUGUUUCCUCUUGCGGUCGCACUAGUGUGGAAUUCUCGGGUGUCAAGG
B7: ENSMUSG00000058297.33|Spock2|53:57;61:74;83:94;108:114;123:132;138:163 (ssRNA)
RNA: GGGAGUUCUACAGUCCGACGAUCGCUUCGAUAUCCGCAUGCUAGAUCCGGAAGUCAGUGCGGAGGACCCUGGCUCCAGUGGGGGAGGACUGGGGACACACGCUACACACAUACACACAUAUGAGAACACACACAUACAUGUGAGAUGUGACACACACAUGUGAGAACACACAUACUGAGAACACACACACACACACACACACACACAUGUGAGUCACCCAAAGGUCCCUAUGUUAUUGAUUUUCAAAUGCACACUUUCACACACAAGGAUACACUAACAGACCAAAAUCAAUGAGAUGUCCCUCUCUUGCGGUCGCACUAGUGUGGAAUUCUCGGGUGUCAAGG
B8: ENSMUSG00000058297.32|Spock2|59:63;67:80;89:100;114:120;129:138;144:169 (ssRNA)
RNA: GGGAGUUCUACAGUCCGACGAUCGCUUCGAUAUCCGCAUGCUACAAAUGGAUCCGGAAGUCAGUGCGGAGGACCCUGGCUCCAGUGGGGGAGGACUGGGGACACACGCUACACACAUACACACAUAUGAGAACACACACAUACAUGUGAGAUGUGACACACACAUGUGAGAACACACAUACUGAGAACACACACACACACACACACACACACAUGUGAGUCACCCAAAGGUCCCUAUGUUAUUGAUUUUCAAAUGCACACUUUCACACACAAGGAUACACUAACAGACCAAAAUCAAUGAGAUCUCUUGCGGUCGCACUAGUGUGGAAUUCUCGGGUGUCAAGG
B9: ENSMUSG00000058297.33|Spock2 (ssRNA)
RNA: GGGAGUUCUACAGUCCGACGAUCGCUUCGAUAUCCGCAUGCUAGAUCCGGAAGUCAGUGCGGAGGACCCUGGCUCCAGUGGGGGAGGACUGGGGAGUGUGGCUUGUGUGUAUGUGUGAUAUGAGAUGUGUGUGUAUGAUGUGAGAUGUGAGUGUGUGAUGUGAGAUGUGUGUAUGUGAGAUGUGUGUGUGUGUGUGUGUGUGUGUGAUGUGAGUCACCCAAAGGUCCCUAUGUUAUUGAUUUUCAAAUGCACACUUUCACACACAAGGAUACACUAACAGACCAAAAUCAAUGAGAUGUCCCUCUCUUGCGGUCGCACUAGUGUGGAAUUCUCGGGUGUCAAGG
B10: ENSMUSG00000058297.34|Spock2 (ssRNA)
RNA: GGGAGUUCUACAGUCCGACGAUCGCUUCGAUAUCCGCAUGCUAGAAGUCAGUGCGGAGGACCCUGGCUCCAGUGGGGGAGGACUGGGGAGUGUGGCUUGUGUGUAUGUGUGAUAUGAGAUGUGUGUGUAUGAUGUGAGAUGUGAGUGUGUGAUGUGAGAUGUGUGUAUGUGAGAUGUGUGUGUGUGUGUGUGUGUGUGUGAUGUGAGUCACCCAAAGGUCCCUAUGUUAUUGAUUUUCAAAUGCACACUUUCACACACAAGGAUACACUAACAGACCAAAAUCAAUGAGAUGUCCCUGAUCCUCUCUUGCGGUCGCACUAGUGUGGAAUUCUCGGGUGUCAAGG
B11: ENSMUSG00000058297.34|Spock2|47:51;55:68;77:88;102:108;117:126;132:157 (ssRNA)
RNA: GGGAGUUCUACAGUCCGACGAUCGCUUCGAUAUCCGCAUGCUAGAAGUCAGUGCGGAGGACCCUGGCUCCAGUGGGGGAGGACUGGGGACACACGCUACACACAUACACACAUAUGAGAACACACACAUACAUGUGAGAUGUGACACACACAUGUGAGAACACACAUACUGAGAACACACACACACACACACACACACACAUGUGAGUCACCCAAAGGUCCCUAUGUUAUUGAUUUUCAAAUGCACACUUUCACACACAAGGAUACACUAACAGACCAAAAUCAAUGAGAUGUCCCUGAUCCUCUCUUGCGGUCGCACUAGUGUGGAAUUCUCGGGUGUCAAGG
B12: ENSMUSG00000058297.42|Spock2 (ssRNA)
RNA: GGGAGUUCUACAGUCCGACGAUCGCUUCGAUAUCCGCAUGCUAGUGGCUUGUGUGUAUGUGUGAUAUGAGAUGUGUGUGUAUGAUGUGAGAUGUGAGUGUGUGAUGUGAGAUGUGUGUAUGUGAGAUGUGUGUGUGUGUGUGUGUGUGUGUGAUGUGAGUCACCCAAAGGUCCCUAUGUUAUUGAUUUUCAAAUGCACACUUUCACACACAAGGAUACACUAACAGACCAAAAUCAAUGAGAUGUCCCUGAUCCUGCCCCUCAGCCCAACACCUGGAAUCCCUGCCCUGCCUAAUCAGCCCUACUCUUGCGGUCGCACUAGUGUGGAAUUCUCGGGUGUCAAGG
B13: ENSMUSG00000058297.36|Spock2 (ssRNA)
RNA: GGGAGUUCUACAGUCCGACGAUCGCUUCGAUAUCCGCAUGCUAGAGGACCCUGGCUCCAGUGGGGGAGGACUGGGGAGUGUGGCUUGUGUGUAUGUGUGAUAUGAGAUGUGUGUGUAUGAUGUGAGAUGUGAGUGUGUGAUGUGAGAUGUGUGUAUGUGAGAUGUGUGUGUGUGUGUGUGUGUGUGUGAUGUGAGUCACCCAAAGGUCCCUAUGUUAUUGAUUUUCAAAUGCACACUUUCACACACAAGGAUACACUAACAGACCAAAAUCAAUGAGAUGUCCCUGAUCCUGCCCCUCAGCCCCUCUUGCGGUCGCACUAGUGUGGAAUUCUCGGGUGUCAAGG
B14: ENSMUSG00000058297.35|Spock2 (ssRNA)
RNA: GGGAGUUCUACAGUCCGACGAUCGCUUCGAUAUCCGCAUGCUAAGUGCGGAGGACCCUGGCUCCAGUGGGGGAGGACUGGGGAGUGUGGCUUGUGUGUAUGUGUGAUAUGAGAUGUGUGUGUAUGAUGUGAGAUGUGAGUGUGUGAUGUGAGAUGUGUGUAUGUGAGAUGUGUGUGUGUGUGUGUGUGUGUGUGAUGUGAGUCACCCAAAGGUCCCUAUGUUAUUGAUUUUCAAAUGCACACUUUCACACACAAGGAUACACUAACAGACCAAAAUCAAUGAGAUGUCCCUGAUCCUGCCCCUCUCUUGCGGUCGCACUAGUGUGGAAUUCUCGGGUGUCAAGG
B15: ENSMUSG00000058297.32|Spock2 (ssRNA)
RNA: GGGAGUUCUACAGUCCGACGAUCGCUUCGAUAUCCGCAUGCUACAAAUGGAUCCGGAAGUCAGUGCGGAGGACCCUGGCUCCAGUGGGGGAGGACUGGGGAGUGUGGCUUGUGUGUAUGUGUGAUAUGAGAUGUGUGUGUAUGAUGUGAGAUGUGAGUGUGUGAUGUGAGAUGUGUGUAUGUGAGAUGUGUGUGUGUGUGUGUGUGUGUGUGAUGUGAGUCACCCAAAGGUCCCUAUGUUAUUGAUUUUCAAAUGCACACUUUCACACACAAGGAUACACUAACAGACCAAAAUCAAUGAGAUCUCUUGCGGUCGCACUAGUGUGGAAUUCUCGGGUGUCAAGG

Whole data set: some 9,900 sequences, median “r (bound/input frequency ratio)” near 0.7, cut for the highest 2% near 6.5. This excerpt belongs to a sample that is enriched for the highest values.

TDP-43, sequence (Q13148 whole entry): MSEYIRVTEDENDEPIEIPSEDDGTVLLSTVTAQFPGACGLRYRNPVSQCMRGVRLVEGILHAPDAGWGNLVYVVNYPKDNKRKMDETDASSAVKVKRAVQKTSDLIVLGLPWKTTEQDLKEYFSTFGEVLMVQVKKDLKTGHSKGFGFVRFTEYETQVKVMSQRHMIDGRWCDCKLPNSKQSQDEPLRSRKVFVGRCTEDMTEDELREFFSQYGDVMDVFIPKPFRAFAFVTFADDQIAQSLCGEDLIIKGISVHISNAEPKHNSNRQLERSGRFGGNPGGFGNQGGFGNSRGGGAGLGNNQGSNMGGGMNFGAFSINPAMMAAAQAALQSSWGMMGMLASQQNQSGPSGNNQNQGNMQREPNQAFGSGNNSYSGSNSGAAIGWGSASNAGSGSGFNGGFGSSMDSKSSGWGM

The assay concerns the target TDP-43 (Homo sapiens, UniProt Q13148 1-414). Nature of the assay: RNA Bind-n-Seq with designed 260-mer pool; 25 mM Tris-HCl, 150 mM KCl, 3 mM MgCl2, BSA (printed 500 mg/mL), 20 units/mL SUPERase IN; pH not stated; 500 nM RNA pool, 1 h, 4 C; TDP-43 5, 50, 500 nM; high values mean tight binding. The following applies: protein: recombinant; tags: SBP (GST cleaved off with PreScission; pGEX-GST-SBP). An outline of the steps:
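Duplicate measurements used two independent batches of recombinant SBP-tagged TDP-43, which was captured on streptavidin beads at 5, 50 or 500 nM. The beads were incubated with 500 nM of an in vitro-transcribed 260-nt 3′ UTR oligo pool for 1 h at 4 °C in 25 mM Tris-HCl, 150 mM KCl, 3 mM MgCl2, BSA and SUPERase IN. After washing, biotin elution, reverse transcription, PCR amplification and sequencing, binding was expressed as R: each oligo's normalized read abundance in the bound sample over its abundance in input.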
Turning to B1, the binding signal is 1.51 R (bound/input frequency ratio).

Turning to B2, the binding signal is 1.64 R (bound/input frequency ratio).

With B3, the binding signal was 0.459 R (bound/input frequency ratio).

For the molecule B4, the binding signal is 0.283 R (bound/input frequency ratio).

As to B5, the binding signal was 0.19 R (bound/input frequency ratio).

Consider B6, for which the binding signal was 0.309 R (bound/input frequency ratio).

Consider B7, for which the binding signal is 2.93 R (bound/input frequency ratio).

B8: the binding signal is 3.96 R (bound/input frequency ratio).

Consider B9, for which the binding signal is 8.02 R (bound/input frequency ratio).

Turning to B10, the binding signal was 8.82 R (bound/input frequency ratio).

As to B11, the binding signal was 2.69 R (bound/input frequency ratio).

Consider B12, for which the binding signal was 5.18 R (bound/input frequency ratio).

B13: the binding signal is 5.98 R (bound/input frequency ratio).

With B14, the binding signal is 8.03 R (bound/input frequency ratio).

Regarding B15, the binding signal was 7.46 R (bound/input frequency ratio).

The record behind these values is PMC12864922, “TDP-43 directly inhibits mRNA accumulation in neurites through modulation of mRNA stability”.
